# PubChem BioAssay (NCI)
# Compounds without any hit were thinned out: in the full panel of roughly 83,000, 20% have a hit.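 Assay: single dose, 48 h. Readout: percent growth (0 = no net growth; negative = cell death). Active: <10.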 Unmarked numbers belong to inactive results. Activity calls are given as the source filed them.
# Tested on: HL-60(TB) leukemia
# Experiment: NCI-60 one-dose screen, 48 h (100 = growth as untreated, 0 = no growth, -100 = all killed)
# Details: 10 µM unless noted
row,SMILES,growth
1,O=C(Nc1cccc(Cn2c(=O)[nH]c3ccc(Oc4ncccn4)cc3c2=O)c1)c1cc(Cl)cc(Cl)c1,98.5%
2,COc1cc(OC)c(/C=C/C(=O)c2c(OC)cccc2OC)c(OC)c1,7.89% (active)
3,O=C1/C(=C\c2cn(-c3nc(N4CCOCC4)nc(N4CCOCC4)n3)c3ccccc23)c2ccccc2N1c1c(Cl)cccc1Cl,64.7%
4,CCOC(=O)CSC(=S)SCC(=O)OCC,103%
5,N#Cc1nc(-c2ccccc2)oc1S(=O)(=O)NCC(c1ccc(Cl)cc1)N1CCCCC1 (centres undefined),8.18% (active)
6,COc1cc(-c2nc(SCCC(C)C)nc(Nc3ccc(S(N)(=O)=O)cc3)c2C#N)cc(OC)c1OC,-18.9% (active)
7,CCCC(CC)(C(=O)Nc1ccc2nc(C)cc(N)c2c1)C(=O)Nc1ccc2nc(C)cc(N)c2c1,100%
8,COc1ccc(N=Cc2c(O)ccc3c2oc2cc(Cl)c(O)c(Cl)c23)cc1,86.6%
9,Cc1ccccc1-n1nnc(C(=O)Nc2nc(-c3ccccc3)c(-c3ccccc3)s2)c1C,89.1% [50 µM]
10,O=c1n(Cc2ccc3ccccc3c2)ccn1Cc1ccc2ccccc2c1,103%
11,Cc1ccc2nc(-c3ccc(C(=O)NNC(=S)Nc4ccccc4)cc3)[nH]c2c1,98%
12,O=C(COc1cc(O)c2c(=O)cc(-c3ccccc3)oc2c1)Nc1ccccc1C(F)(F)F,55%
13,Fc1ccc(CNc2c3ccccc3nc3ccccc23)cc1F,34.5%
14,CCCCCCCC/C=C\CCCCCCCCOc1ccccc1CC(=O)NCC[N+]1(C)CCOCC1,67.2%
15,c1ccc(CCn2cccc2)nc1,1.63% (active)
16,O=C(COc1cccc(/C=C2\Cc3ccc(Cl)cc3C2=O)c1)Nc1nccs1,62.2%
17,COc1c(B(O)O)cc(C)cc1-c1nc2ccc3[nH]ncc3c2c2c1CCCC2,13.3%
18,Cc1nn2c(/C=C3/C(=O)Nc4cc(Cl)ccc43)c(-c3ccccc3)nc2s1,32.2%
19,C=CCO[C@H]1CO[C@H]2[C@@H]1OC[C@@H]2Oc1ccc(Nc2ccnc(Nc3ccc(O[C@H]4CO[C@H]5[C@@H]4OC[C@@H]5OCC=C)c(Cl)c3)n2)cc1Cl,-51.4% (active)
20,COc1ccc2cc(-c3ccc(-c4ccc(C(=N)N)cc4)s3)ccc2c1,100%

row,SMILES,growth
1,CCCn1c(=O)[nH]c(N)c([C@H]2c3ccccc3Oc3[nH]c(=O)n(CCC)c(=O)c32)c1=O,32.9%
2,CCOC(=O)c1cc(C(=O)c2cc(OC)cc(OC)c2)n2ncc3ccccc3c12,-8.3% (active)
3,CSc1nnc2c(=O)n(C)c(=O)n(C)c2n1,161%
4,O=C1OC[C@H]2[C@H](c3ccc(O)c(O)c3)c3cc(O)c(O)cc3C[C@H]12,217%
5,CN(C)CCCn1c2c(c3cc(-c4ccco4)ccc3c1=O)C(=O)c1ccccc1-2,93.1%
6,CCn1cc(C(=O)O)c(=O)c2cc(F)c(N3CCN(CC(=O)Nc4ccc(/C(C)=N/OC)cc4)CC3)cc21,90.9%
7,Cc1ccccc1NC(=O)Oc1ccc(Cl)cc1C(=O)c1ccccc1,103%
8,COc1cc2ncnc(Nc3ccc(S(=O)(=O)Nc4cc(C)on4)cc3)c2cc1OCCCN1CCN(c2ccc(F)cc2)CC1,112%
9,CN1CCN(c2nc3scc(-c4ccccc4)c3c(=O)[nH]2)CC1,90.8%
10,CCN(CC)CCNc1ccc([N+](=O)[O-])c2sc3cc(Cl)ccc3c(=O)c12,54.7%
11,Oc1c(Br)cc(Br)c2ccc(Cn3cc(-c4ccc(C(F)(F)F)cc4)nn3)nc12,-5.83% (active)
12,COc1cccc(/C=C/C(=O)c2cccc(Nc3nc(Nc4ccccc4)nc(Nc4ccccc4)n3)c2)c1,94.2%
13,O=C(c1ccccc1)N1N=C(c2ccc(-n3ccc(C(F)(F)F)n3)c(F)c2)CC1c1ccc[nH]1 (centres undefined),101%
14,C=CCn1c(C)nc2cc(Nc3nc(N4CCCC4)nc4ccccc34)ccc21,88.5%
15,O=C(CSc1nc2ccccc2c(=O)n1-c1ccccc1)Nc1ccc(C(=O)/C=C/c2ccc(Cl)cc2)cc1,99%
16,Oc1ccc(N=Cc2ccccc2O)cc1,63.3%
17,O=C(c1ccc(Cl)cc1Cl)N1c2ccccc2Sc2ccccc21,35.8%
18,CC1=NN(c2nc(-c3ccc(Cl)cc3)c(C#N)c(N3CCOCC3)n2)C(=O)C1,81.8%
19,O=C(N/N=C/[C@@H](O)[C@H](O)[C@H](O)CO)c1ccc(NC(=O)c2cccnc2)cc1,99.4%
